High-throughput results from PubChem.
FAS TE block: inhibitors of human fatty acid synthase thioesterase domain; AID 602261; P49327; inhibition, % at 15 µM; recombinant FAS-TE, OMFH fluorogenic substrate, fluorescence endpoint; actives 0.67% (n = 360,000);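 active = compounds whose normalised, plate-corrected inhibition of enzyme fluorescence in the single-dose primary screen is 50% or more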
GRIN3A LBD mod: NR3A (human) ligand-binding domain modulation; NR3A LBD differential scanning fluorimetry, Tm shift; 0% = protein alone, 100% = glycine-bound protein; Tm shift relative to glycine control, % at 25 µM; actives 2.5% (n = 340,000); AID 1259313;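 active = melting temperature shift of at least 10% of the positive control shift, at one fixed dose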
ADAM17 inh: inhibits human ADAM17; inhibition, % at 6.95 µM; recombinant ADAM17, EDANS/DABCYL FRET peptide cleavage; actives 0.83% (n = 370,000);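 active = inhibition above the mean of compounds lying between control limits plus 3 SD, set per campaign, cut at about 8.5% in these data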
ADAM10 inh: inhibits human ADAM10. O14672. recombinant ADAM10, EDANS/DABCYL FRET peptide cleavage, 3 h. inhibition, % at 7 µM. actives 0.62% (n = 370,000);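 active = inhibition above a per-campaign cutoff equal to the mean of compounds falling between control-based bounds plus 3 SD, cut at about 20% in these data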
Target sequence (O14672 214-748 limits assumed): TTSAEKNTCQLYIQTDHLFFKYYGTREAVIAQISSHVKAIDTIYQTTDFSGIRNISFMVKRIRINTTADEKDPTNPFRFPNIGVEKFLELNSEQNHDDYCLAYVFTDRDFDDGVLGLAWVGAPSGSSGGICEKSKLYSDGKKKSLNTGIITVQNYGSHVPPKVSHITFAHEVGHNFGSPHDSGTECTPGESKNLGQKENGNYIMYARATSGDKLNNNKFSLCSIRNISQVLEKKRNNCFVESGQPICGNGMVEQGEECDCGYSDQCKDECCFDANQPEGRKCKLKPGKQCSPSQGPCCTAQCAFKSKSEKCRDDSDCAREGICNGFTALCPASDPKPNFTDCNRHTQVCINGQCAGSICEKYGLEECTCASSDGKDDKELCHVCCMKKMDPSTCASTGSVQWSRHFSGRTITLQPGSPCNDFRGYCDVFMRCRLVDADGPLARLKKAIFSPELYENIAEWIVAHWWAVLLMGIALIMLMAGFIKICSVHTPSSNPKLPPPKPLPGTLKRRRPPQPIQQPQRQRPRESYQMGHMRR
KLK7 zymogen act: proKLK7 (human) activation, primary screen; actives 0.9% (n = 370,000); purified proKLK7, EDANS-DABCYL substrate fluorescence; 100% is mature enzyme control, 0% vehicle; P49862; AID 652039; activation, % at 7 µM;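 active = activation above the mean of all tested compounds plus 3 SD, computed per campaign excluding outliers beyond control limits, cut at about 13% in these data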
KLK7 act conf: confirmation of human kallikrein-7 zymogen activators | shares compounds with KLK7 zymogen act | purified proKLK7, EDANS-DABCYL substrate fluorescence; scaled: vehicle 0, mature enzyme 100 | activation, % at 7 µM | actives 68% (n = 3,200) | AID 686949;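 active = activation, as change over the incubation, above the mean of all tested compounds plus 3 SD, cut at about 13% in these data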
EDANS-DABCYL int: counter-screen for kallikrein-7 activators: EDANS-DABCYL optical interference. shares compounds with KLK7 zymogen act. EDANS-DABCYL substrate fluorescence interference, no enzyme, 4 h; solvent 0%, active enzyme control 100%. activation, % at 7 µM. actives 80% (n = 3,200). AID 686952;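 active = activation above the all-compound mean plus 3 SD, ignoring values outside control-based bounds, cut at about 4.8% in these data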;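 note: value is the 4 h activation minus the activation read at time zero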
EDANS interf: counter-screen for kallikrein-7 activators: EDANS-DABCYL interference, dose response; shares compounds with KLK7 zymogen act; EDANS-DABCYL peptide fluorescence interference, no enzyme; EC50, µM; actives 20% (n = 250);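 active = compounds that raise the fluorescence signal in this interference counterscreen, with EC50 at or below 10 µM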;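 note: intact quenched peptide substrate alone read at 355 nm excitation and 520 nm emission; signal is fluorescence gain from T0 to T4 after four hours at room temperature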
Numbers stand for hits; n = inactive; x = no result shown. Most compounds without a hit are left out; they make up all but 4.6% or so of the library.

SMILES | FAS TE block | GRIN3A LBD mod | ADAM17 inh | ADAM10 inh | KLK7 zymogen act | KLK7 act conf | EDANS-DABCYL int | others
CCCn1c(NCc2cc(C)ccc2O)nc2ccccc21 | n | n | n | n | n | x | x
Cc1nc2ccc(S(=O)(=O)NCC(=O)NCc3ccccc3C)cc2s1 | x | x | n | n | n | x | x
CCOc1ccc(C2C3=C(CCCC3=O)Nc3nc(C(F)(F)F)nn32)cc1OC (stereo unspecified) | n | n | n | n | 44 | 52 | 58
CCCCNC(=O)C[C@H]1C[C@@]2(C(=O)OC)C(=C[C@H](C3CCCC3)O[C@@H]2C)N(Cc2ccco2)C1=O | x | x | n | n | n | x | x
Cc1nc(/C(N)=N/OC(=O)c2c(-c3ccccc3Cl)noc2C)cs1 | n | n | n | n | n | x | x
Cc1ccc(CSc2nnc(-c3n[nH]c4c3CCC4)n2N)cc1 | x | x | n | n | n | x | x
COc1ccc2c(c1)CN1CN(Cc3ccc(F)cc3)S(=O)(=O)CC21 (stereo unspecified) | x | x | n | n | n | x | x
COc1ccc(NC(=O)c2ccc(NC(=O)CSc3nc(N)cc(=O)[nH]3)cc2)cc1 | n | 11.0 | n | n | 23.4 | 17.3 | 13.8 | EDANS interf=n
O=C(NCc1cccs1)C1CCCN(S(=O)(=O)c2ccccc2)C1 (stereo unspecified) | x | x | n | n | n | x | x
O=C(Nc1ccccc1C(F)(F)F)OCCN1C(=O)CCC12CCC(c1ccccc1)CC2 (stereo unspecified) | x | x | n | n | n | x | x
CCOC(=O)c1cc(-c2cccs2)nc2onc(C)c12 | n | n | n | n | 18.2 | n | n
NCC(=O)NCC(=O)NC[C@H]1O[C@@H](n2ccc(=O)[nH]c2=O)[C@H](O)[C@@H]1O | n | n | n | n | n | x | x
COC(=O)c1ccc2c(c1)C(C)(C)C(/C=C/c1ccccc1O)=[N+]2C | n | n | n | n | 32 | n | n
CC(C)(N[C@@H](Cc1ccccc1)C(=O)NCCc1c[nH]c2ccccc12)C(=O)NC1CCCCC1 | x | x | n | n | x | x | x
Cc1oc2c(c(C)cc3oc(=O)c(CC(=O)N[C@@H](CCCNC(N)=O)C(=O)O)c(C)c32)c1C | n | n | n | n | 22 | 21 | 14 | EDANS interf=n
Cc1ccc(C(=O)N2CCc3cc4c(cc3C2C)OCCCO4)cc1 (stereo unspecified) | n | n | n | n | 13 | n | 6.7
CCOC(=O)C1CCN(C(=O)c2cc3c(s2)-c2ccccc2OC3)CC1 | n | n | n | n | 14 | n | n
CCOC(=O)Nc1ccc2c(COC(=O)CNS(=O)(=O)c3ccc(NC(C)=O)cc3)cc(=O)oc2c1 | n | n | n | n | 98.1 | 126.5 | 106.1
O=c1[nH]c(SCc2ccccc2F)nc2ccccc12 | n | n | n | n | n | x | x
CCCN1C(=O)/C(=C/c2nc3ccccc3c(=O)[nH]2)c2cc(C)ccc21 | n | n | n | n | n | x | x
O=c1oc2cc(O)ccc2c2oc3cc(O)ccc3c12 | n | n | n | n | 71.6 | 62.0 | 71.8
COC(=O)[C@]12C[C@H](CC(=O)N3CCCCC3)C(=O)N(Cc3ccccc3)C1=C[C@H](COCc1ccccc1)O[C@@H]2C | x | x | n | n | n | x | x
Cc1cccc2c1-c1sc(C(=O)NCCCN3CCC(C)CC3)cc1CO2 | n | n | n | n | 49 | 64 | 65
OC(CNCC1CCCO1)Cn1c2ccc(Cl)cc2c2cc(Cl)ccc21 (stereo unspecified) | n | n | n | n | n | x | x
COc1cc2c(cc1OC)CN(CC(O)c1ccccc1)CC2 (stereo unspecified) | n | n | n | n | 96.2 | 56.4 | 74.2
SMILES | FAS TE block | GRIN3A LBD mod | ADAM17 inh | ADAM10 inh | KLK7 zymogen act | KLK7 act conf | EDANS-DABCYL int | others
CCOC(=O)CN1C(=O)N(c2ccc(OC)cc2)[C@H]2CC3c4ccccc4C[C@]3(C)[C@@H](C(=O)N(C)C3CCCCC3)C[C@H]21 (stereo partly specified) | x | x | n | n | n | x | x
COCCn1c(SCC(=O)Nc2ccc(NC(C)=O)cc2)nc2c([nH]c3ccccc32)c1=O | n | n | n | n | n | x | x
O=C(NCCc1cn2cccnc2n1)C1CCC(=O)N(Cc2ccccc2F)C1 (stereo unspecified) | n | x | n | n | 34.8 | 27.5 | 23.9
CC(C)C(=O)Nc1sc2c(c1-c1nc3ccccc3[nH]1)CCCC2 | n | n | n | n | 496.3 | n | 4.7
NS(=O)(=O)c1ccc(-c2ccc(/C=N/Nc3ccc(C(=O)O)cc3)o2)cc1 | n | n | n | n | n | x | x
Cc1ccc(C)c(SCC(=O)NC2CCS(=O)(=O)C2)c1 (stereo unspecified) | n | n | n | n | n | x | x
CN(Cc1ccccc1)S(=O)(=O)c1cccc(C(=O)OCc2cccc([N+](=O)[O-])c2)c1 | x | x | n | n | n | x | x
Cc1ccc(-c2nc(C#N)c(NCCN3CCCCC3)o2)cc1 | n | n | n | n | 17 | n | 7.2
COc1ccc(C(=O)CC2OC(=O)c3c2ccc(OC)c3OC)cc1 (stereo unspecified) | n | n | n | n | 55 | 59 | 79
COc1cc(/C=C(\C#N)C(=O)NCC2CCCO2)ccc1O (stereo unspecified) | n | n | n | n | n | x | x
CCCCCCCCN1C(=O)[C@@H](CC(=O)NCCC(C)C)C[C@@]2(C(=O)OC)C1=C[C@H](C(C)C)O[C@@H]2C1CC1 | x | x | n | n | n | x | x
CC(=O)Oc1cc2oc(=O)cc(C)c2cc1OC(C)=O | n | n | n | n | 68 | 77 | 90
COC(=O)[C@]12C[C@H](CC(=O)NCc3ccc(C)o3)C(=O)N(Cc3ccccc3)C1=C[C@H](COCc1ccccc1)O[C@@H]2C | x | x | n | n | n | x | x
COc1ccc(-c2cc(C(F)F)n3ncc(C(=O)N4CCSCC4)c3n2)cc1 | n | n | n | n | n | x | x
Cc1nc2ccc(NC(=O)N3CCCCC3)cc2nc1C | n | n | n | n | 35 | 69 | 57 | EDANS interf=n
COC(=O)C[C@H]1CC[C@H]2[C@H](COc3ccc(NC(=O)Nc4ccccc4F)cc3C(=O)N2C)O1 | x | x | n | n | n | x | x
